# Rows were chosen to be rich in hits. Some 5.8% of all compounds tested hit in one or more screens of this group.
# MCF10A rerep: induces DNA re-replication in MCF 10a normal breast cells; MCF 10A DNA re-replication, Hoechst nuclear intensity, 48 h; Potency, µM (top dose mostly 46.1 µM), usual class: activators; actives 2.9% (n = 350,000); AID 624296; further: nearly all actives have a fitted effect of over 50% in size
# KB-V1 cytotox: kills drug-selected multidrug resistant KB-V1 cells | AID 1347076 | KB-V1 MDR cells viability, CellTiter-Glo, 72 h | actives 3.4% (n = 400,000) | Potency, µM (doses to about 46.1 µM), hits mostly cytotoxic; further: nearly all actives have a fitted effect of over 60% in size
#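 Following 72 h at 37 degrees C with compound, KB-V1 cell viability was read by CellTiter-Glo luminescence, medium being phenol-red-free DMEM plus 10% FBS; concentration-response parameters came from normalized, curve-fitted qHTS data.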
# KB-3-1 tox: kills parental KB-3-1 adenocarcinoma cells. KB-3-1 viability, CellTiter-Glo ATP luminescence, 72 h. Potency, µM (top dose mostly 46.1 µM), hits mostly cytotoxic. actives 1.4% (n = 400,000). AID 1347075; further: nearly all actives have a fitted effect of over 60% in size
#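 Parental KB-3-1 adenocarcinoma cells in phenol-red-free DMEM with 10% FBS were pin-treated with compounds at several concentrations, incubated 72 h at 37 °C, and viability read by CellTiter-Glo luminescence; concentration-effect curves were fitted after normalization.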
# SW480 rereplic: induces DNA re-replication in SW480 colon adenocarcinoma cells | actives 1.8% (n = 340,000) | Potency, µM (titrated, usually from 46.1 µM), usual class: activators | SW480 DNA re-replication, Hoechst DNA content imaging, 48 h | AID 624297; further: nearly all actives have a fitted effect of over 55% in size
#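 Image-based DNA-content assay: after two days of treatment, nuclei were labelled with the DNA dye Hoechst and imaged, and hits were compounds raising the count of nuclei showing high fluorescence intensity.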
# PINK1 expr mod: PINK1 expression modulation. PINK1 immunofluorescence, high-content cytometry, 24 h. Potency, µM (top dose mostly 76.6 µM), usual class: activators. actives 0.2% (n = 410,000). AID 624263; active means well fitted activation curve with a large enough effect; inconclusive means small, poorly fitted or top-dose-only effect; cell line not stated here; further: nearly all actives have a fitted effect of over 65% in size
#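 Cells are seeded, rested 12 hours, then given compound at five concentrations or DMSO for 24 hours. After fixation, blocking and antibody staining, PINK1 amount and mitochondrial localization are scored; CCCP serves as control.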
# 12-LOX inh: ALOX12 (human) lipoxygenase inhibition. purified 12hLO, xylenol orange hydroperoxide absorbance. Potency, µM (top dose mostly 108 µM), hits mostly inhibitors. actives 1.1% (n = 580,000)
# Target sequence (P18054 whole entry, looked up): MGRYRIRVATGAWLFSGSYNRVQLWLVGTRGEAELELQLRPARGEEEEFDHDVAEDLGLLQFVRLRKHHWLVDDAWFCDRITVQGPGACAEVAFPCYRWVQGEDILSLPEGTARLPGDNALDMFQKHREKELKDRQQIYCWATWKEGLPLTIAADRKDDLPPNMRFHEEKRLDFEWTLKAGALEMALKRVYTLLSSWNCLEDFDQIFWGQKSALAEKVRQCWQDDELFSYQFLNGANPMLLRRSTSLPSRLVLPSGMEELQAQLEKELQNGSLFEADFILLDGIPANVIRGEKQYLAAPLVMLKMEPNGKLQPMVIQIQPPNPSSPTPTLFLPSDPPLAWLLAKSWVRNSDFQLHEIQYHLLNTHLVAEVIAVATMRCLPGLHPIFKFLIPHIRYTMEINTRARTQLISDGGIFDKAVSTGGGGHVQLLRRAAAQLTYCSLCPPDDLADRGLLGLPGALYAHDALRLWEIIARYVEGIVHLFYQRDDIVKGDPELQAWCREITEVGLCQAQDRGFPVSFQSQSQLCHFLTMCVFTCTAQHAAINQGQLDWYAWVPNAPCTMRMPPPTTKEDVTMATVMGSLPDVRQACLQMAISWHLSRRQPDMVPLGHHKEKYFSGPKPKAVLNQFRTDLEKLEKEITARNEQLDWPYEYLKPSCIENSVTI
#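 Hydroperoxide product was detected by ferrous iron/xylenol orange as the 573 to 405 nm absorbance ratio. Arachidonic acid at 40 uM (final) was turned over for 30 min at room temperature by 150 nM human 12hLO, pH 7.0 Hepes buffer, after 15 min compound preincubation.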
# A number is an active result; n = inactive; u = inconclusive; x = no result given; ! = not confirmed by another sample. Unless noted, the call rests on the fitted dose curve; in most records, active means well fitted curve in the direction sought with a large enough effect; inconclusive means small, poorly fitted or top-dose-only effect, or another doubt; inactive means no such curve, though single readings can be large; an effect the other way counts as inactive or inconclusive.
SMILES,MCF10A rerep,KB-V1 cytotox,KB-3-1 tox,SW480 rereplic,PINK1 expr mod,12-LOX inh
CCN1CCN(Cc2cccc(Oc3ccc(Cl)cc3)c2)CC1,16.4µM,u,n,16.4µM,n,n
O=C(CSc1ccsc1[N+](=O)[O-])N1CCN(c2ccc(Cl)cc2)CC1,n,n,n,n,u,u
O=C(COc1ccc(Br)cc1)OCCCC(=O)c1ccccc1,x,x,x,x,x,n
COc1ccc(-c2cc3ccc(OCC(N)=O)cc3oc2=O)cc1OC,n,n,n,n,n,n
Cc1[nH]c2ccccc2c1/C=N/n1cnnc1,n,n,n,n,n,n
COc1ccc(OC)c(-n2nnnc2SCC(=O)NCCc2ccccc2)c1,5.8µM,u,n,7.3µM,n,n
Cc1cccc(-c2nc(CN3CCCC(C(=O)NC4CCCC4)C3)c(C)o2)c1 (centres undefined),u,9.2µM,n,u,n,n
Cc1nc(NCc2ccco2)c2c(C)c(C)sc2n1,n,u,11.6µM,u,n,u
COc1cc(C(=O)N2CCN(c3ccccc3)CC2)c2ccccc2n1,u,u,0.58µM,10µM,n,n
CCCCCCCCN1C(=O)[C@H](CC(=O)NCc2ccc(OC)c(OC)c2)C[C@@]2(C(=O)OC)CC(C)(C)CC=C12,x,21µM,u,x,x,u
Cc1nn(-c2ccccc2)c(N2CCCC2)c1/C=N/NC(=S)Nc1ccccc1C(F)(F)F,u,u,n,n,n,35µM
O=c1c2ccccc2nc(-c2ccoc2)n1CCc1ccccc1,u,12µM,u,n,n,u
N#Cc1nnn2c1nc(N)c1c(Cl)cccc12,x,0.58µM,1.3µM,x,n,n
O=S(=O)(Nc1cccc2[nH]ncc12)c1cccs1,n,n,n,n,n,n
COc1ccc(N2C(N)=NC(N)=NC2(C)C)cc1,u,n,u,n,n,n
COc1ccc(C(=O)NCCS(=O)(=O)N(C)C2CCCCC2)cc1,n,18µM,n,n,n,n
O=C(CCCC(=O)OCC(=O)c1cccc([N+](=O)[O-])c1)Nc1cc(C(F)(F)F)ccc1Cl,x,x,x,x,x,n
O=C(CNc1ccc2ccccc2c1)N/N=C/c1cc2ccccc2nc1Cl,18µM,n,n,n,n,n
O=[N+]([O-])C1C(c2ccccc2)C12c1ccccc1-c1ccccc12 (centres undefined),x,5.17µM,u,x,n,x
Cc1ccc(CNS(=O)(=O)c2ccc3c(c2)N(Cc2noc(C)n2)C(=O)CO3)cc1,x,x,x,x,x,n
CC(=O)N(C1=C(Cl)C(=O)c2ccccc2C1=O)C1CCCCC1,u,u,u,u,n,1.78µM
Cc1noc(C)c1CC(=O)NC(c1ccccc1F)c1nccn1C (centres undefined),x,x,x,x,x,n
CCN([C@H](CO)CC(C)C)S(=O)(=O)c1ccccc1,n,n,n,n,n,n
COCCn1c(C(C)C)nc2sc3ccccc3c(=O)c2c1=O,u,16µM,n,n,n,n
C=CCNc1nc(-c2ccc(O)c(C(N)=O)c2)cs1,u,n,n,u,n,n
SMILES,MCF10A rerep,KB-V1 cytotox,KB-3-1 tox,SW480 rereplic,PINK1 expr mod,12-LOX inh
C=CCOc1c(Br)cc(C2C3=C(CCCC3=O)N(C)C3=C2C(=O)CCC3)cc1OCC,n,n,n,23µM,n,n
CCN(CC)S(=O)(=O)c1cccc(C(=O)N/N=C/c2ccc(O)c(O)c2O)c1,n,n,n,n,n,u
Cc1c(-c2nc3ccccc3[nH]2)c(NC(=O)CC(C)C)n(CC2CCCO2)c1C (centres undefined),x,x,x,x,x,n
COc1ccc(-c2coc3cc(OC(C)=O)ccc3c2=S)cc1,u,n,n,u,18µM,u
COc1ccc(NC(C)C(=O)Nc2ccc(C(C)(C)C)cc2)cc1Cl (centres undefined),16µM,n,n,n,n,n
O=C(c1cccnc1)N1CC(Oc2ccc(-c3noc(-c4ccccc4)n3)cc2)C1,x,x,x,x,x,n
O=C(O)c1cc(N/N=C/c2cccc3ccccc23)ccc1Cl,23µM,n,n,n,n,n
O=C(OCC(=O)c1c[nH]c2ccccc12)c1cc2ccccc2s1,x,x,x,x,x,n
COc1ccc(C)cc1N1CC(O)=C(c2nc3ccccc3s2)C1=N,x,x,x,x,x,n
CCCCCCSc1ccc(-c2nc3cc(C)ccn3c2NC2CCCCC2)cc1,18µM,u,u,n,18µM,u
Cc1ccc(C2NC(=S)N3C(c4ccc(C)cc4)NC(=S)N23)cc1 (centres undefined),x,n,n,x,n,u
C=CCOC(=O)C1=C[C@@H](c2cn(C(C)=O)c3ccccc23)C[C@@H](OCc2ccc(CO)cc2)O1,23.1µM,n,n,n,n,u
O=C(CNc1ccccc1-c1ccccc1)NCc1ccccc1,n,16.4µM,n,n,n,n
CC(NC(=O)COC(=O)c1cc(NS(=O)(=O)c2ccc(Cl)c([N+](=O)[O-])c2)ccc1O)C1CC2CCC1C2 (centres undefined),6.5µM,n,n,9.2µM,n,n
CCN(CC)CCn1c(NS(=O)(=O)c2ccc(C)cc2)nc2ccccc21,n,21µM,n,n,n,n
CC(=O)OCC(=O)N1CCN(c2ccc([N+](=O)[O-])cc2)CC1,n,n,n,n,n,n
N#Cc1nc(-c2ccco2)oc1N1CCC(C(=O)N2CCC(CCN3CCOCC3)CC2)CC1,x,x,x,x,x,n
O=c1c2ccccc2oc2cc(NCCCn3ccnc3)ccc12,20.6µM,n,n,u,n,n
COc1cc2nc(Nc3ccc(F)cc3)nc(N)c2cc1OC,u,n,n,u,n,u
O=S(=O)(Cc1cc(Cl)nc(-c2ccccc2)n1)c1ccccc1,21µM,n,n,u,u,n
COc1ccc2c(c1OC)C(=O)OC2[C@H]1c2c(cc3c(c2OC)OCO3)CCN1C (some centres undefined),n,x,x,n,x,u
Cc1noc(-c2cn(C3CCN(C(=O)C(C)Oc4ccc(Cl)cc4)CC3)nn2)n1 (centres undefined),x,x,x,x,x,n
COc1ccc2nc(-c3ccc4c(c3)OCO4)cc(C(=O)NCCN3CCOCC3)c2c1,x,x,x,x,x,40µM
O=C(O)C1CC(=O)N(c2ccc(S(=O)(=O)Nc3ccccc3F)cc2)C1 (centres undefined),x,x,x,x,x,n
O=C(NNC(=O)c1cc(Br)ccc1Cl)c1csc(N2CCOCC2)n1,n,u,n,n,n,n
CCC[N+](C)(C)c1ccc(/C=C/c2ccnc3ccccc23)cc1,x,u,1.6µM,x,3.2µM,x
CN(C(=O)CSc1ccc2c(c1)OCCCO2)c1ccccc1,x,x,x,x,x,n
COc1ccc(NC(=S)NCCC2=CCCCC2)cc1OC,n,n,n,n,n,u

# Source: PubChem BioAssay (National Center for Advancing Translational Sciences (NCATS))
